In general, inhibition refers to the relative decrease from the control value, in per cent.

For assay [1], the target named is T1, Serine/threonine-protein kinase Nek9 (Homo sapiens) (UniProt Q8TD19).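 Also: each value is a mean percent inhibition of NEK9.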
T1 sequence (whole entry): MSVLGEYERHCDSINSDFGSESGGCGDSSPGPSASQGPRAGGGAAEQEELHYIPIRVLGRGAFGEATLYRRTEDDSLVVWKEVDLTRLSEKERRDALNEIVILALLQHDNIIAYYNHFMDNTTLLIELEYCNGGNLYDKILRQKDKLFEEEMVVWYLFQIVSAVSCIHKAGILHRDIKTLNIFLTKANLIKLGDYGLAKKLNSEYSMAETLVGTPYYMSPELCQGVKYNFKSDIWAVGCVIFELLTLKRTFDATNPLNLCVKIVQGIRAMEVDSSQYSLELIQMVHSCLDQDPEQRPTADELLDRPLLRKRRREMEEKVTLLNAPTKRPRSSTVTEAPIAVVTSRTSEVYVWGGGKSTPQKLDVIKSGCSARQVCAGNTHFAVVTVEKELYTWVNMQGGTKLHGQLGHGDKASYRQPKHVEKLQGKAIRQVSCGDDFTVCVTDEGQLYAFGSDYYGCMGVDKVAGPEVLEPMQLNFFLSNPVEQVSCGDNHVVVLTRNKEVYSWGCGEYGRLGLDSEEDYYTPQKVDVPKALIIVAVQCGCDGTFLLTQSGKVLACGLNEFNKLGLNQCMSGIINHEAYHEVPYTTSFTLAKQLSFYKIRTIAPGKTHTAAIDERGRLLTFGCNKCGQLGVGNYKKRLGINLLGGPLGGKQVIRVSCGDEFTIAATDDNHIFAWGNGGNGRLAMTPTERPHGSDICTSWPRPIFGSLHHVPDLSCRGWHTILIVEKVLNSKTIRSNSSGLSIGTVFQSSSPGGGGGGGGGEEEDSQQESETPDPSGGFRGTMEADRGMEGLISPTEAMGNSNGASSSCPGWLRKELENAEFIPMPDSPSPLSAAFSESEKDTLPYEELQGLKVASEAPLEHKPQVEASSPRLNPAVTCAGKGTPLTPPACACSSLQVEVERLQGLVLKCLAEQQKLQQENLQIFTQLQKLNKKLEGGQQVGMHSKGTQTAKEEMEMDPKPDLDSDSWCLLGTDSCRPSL
The following applies: at 1 µM.

Assay [2] has as its target Serine/threonine-protein kinase PLK1 (Homo sapiens) (UniProt P53350). Conditions: at 0.1 µM.
Assay [3] shares this target. Conditions: at 1 µM.
In assay [4] the target is T2, Dual specificity protein kinase TTK (Homo sapiens) (UniProt P33981).
T2 sequence (whole entry): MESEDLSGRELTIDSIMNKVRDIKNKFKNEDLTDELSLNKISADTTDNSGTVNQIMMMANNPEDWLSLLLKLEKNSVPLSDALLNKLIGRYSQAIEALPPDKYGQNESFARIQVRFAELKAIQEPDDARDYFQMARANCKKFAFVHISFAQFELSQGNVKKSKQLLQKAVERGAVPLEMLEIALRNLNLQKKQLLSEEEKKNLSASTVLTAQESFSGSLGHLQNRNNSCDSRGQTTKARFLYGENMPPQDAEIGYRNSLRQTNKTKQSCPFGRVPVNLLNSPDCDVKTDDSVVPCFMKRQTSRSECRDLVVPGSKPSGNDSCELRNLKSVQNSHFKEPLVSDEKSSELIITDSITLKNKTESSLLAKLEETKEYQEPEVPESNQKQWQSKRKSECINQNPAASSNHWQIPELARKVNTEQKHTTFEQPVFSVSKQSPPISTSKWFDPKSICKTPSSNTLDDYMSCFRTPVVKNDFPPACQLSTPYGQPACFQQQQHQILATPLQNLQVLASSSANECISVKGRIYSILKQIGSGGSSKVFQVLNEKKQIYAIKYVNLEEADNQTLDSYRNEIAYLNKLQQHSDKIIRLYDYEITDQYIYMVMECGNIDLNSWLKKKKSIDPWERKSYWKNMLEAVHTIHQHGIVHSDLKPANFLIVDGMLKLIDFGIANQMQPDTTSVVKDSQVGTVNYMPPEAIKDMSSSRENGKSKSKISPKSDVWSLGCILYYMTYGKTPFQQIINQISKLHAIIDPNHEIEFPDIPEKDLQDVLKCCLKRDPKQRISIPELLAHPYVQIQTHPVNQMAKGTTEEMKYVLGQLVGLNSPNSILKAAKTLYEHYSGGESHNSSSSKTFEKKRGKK
The following applies: at 0.1 µM.

The subject of assay [5] is T3, Receptor-type tyrosine-protein kinase FLT3 (Homo sapiens), P36888 [D835Y].
T3 sequence (whole entry): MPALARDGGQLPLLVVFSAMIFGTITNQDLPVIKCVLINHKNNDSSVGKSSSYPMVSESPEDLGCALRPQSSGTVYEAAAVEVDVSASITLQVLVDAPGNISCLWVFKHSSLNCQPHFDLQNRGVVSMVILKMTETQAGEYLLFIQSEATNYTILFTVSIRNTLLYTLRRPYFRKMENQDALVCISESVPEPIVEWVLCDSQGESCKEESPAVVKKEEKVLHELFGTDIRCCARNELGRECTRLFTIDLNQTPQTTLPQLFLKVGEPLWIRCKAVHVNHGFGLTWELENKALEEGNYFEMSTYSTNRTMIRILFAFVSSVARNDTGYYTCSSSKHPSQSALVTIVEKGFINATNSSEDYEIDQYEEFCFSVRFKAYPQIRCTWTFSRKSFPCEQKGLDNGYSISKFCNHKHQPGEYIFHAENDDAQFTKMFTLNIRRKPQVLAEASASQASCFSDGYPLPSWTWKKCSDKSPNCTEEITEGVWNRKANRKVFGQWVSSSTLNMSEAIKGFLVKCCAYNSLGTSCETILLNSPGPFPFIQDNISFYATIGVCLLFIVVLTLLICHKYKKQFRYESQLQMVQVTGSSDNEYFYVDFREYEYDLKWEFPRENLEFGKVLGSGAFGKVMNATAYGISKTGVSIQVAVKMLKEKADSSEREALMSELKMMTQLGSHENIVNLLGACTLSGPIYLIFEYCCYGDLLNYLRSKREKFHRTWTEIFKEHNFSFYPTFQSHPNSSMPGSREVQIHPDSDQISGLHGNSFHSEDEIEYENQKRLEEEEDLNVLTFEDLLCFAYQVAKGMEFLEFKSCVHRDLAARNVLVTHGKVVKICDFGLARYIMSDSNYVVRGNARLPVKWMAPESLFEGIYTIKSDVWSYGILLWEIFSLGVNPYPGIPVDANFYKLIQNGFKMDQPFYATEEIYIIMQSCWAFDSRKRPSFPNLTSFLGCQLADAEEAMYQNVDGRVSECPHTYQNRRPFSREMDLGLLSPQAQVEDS
Conditions: at 1 µM.

Assay [6] concerns the target Vascular endothelial growth factor receptor 3 (Homo sapiens) (UniProt P35916). Conditions: at 0.1 µM.
Assay [7] has the same target. Conditions: at 1 µM.
The target in assay [8] is Macrophage colony-stimulating factor 1 receptor (Homo sapiens) (UniProt P07333). The following applies: at 0.1 µM.
Assay [9] shares this target. Conditions: at 1 µM.
Assay [10] concerns the target Tyrosine-protein kinase Fyn (Homo sapiens) (UniProt P06241). Conditions: at 0.1 µM.
The target is the same in assay [11]. Conditions: at 1 µM.
The target of assay [12] is Tyrosine-protein kinase HCK (Homo sapiens) (UniProt P08631). Conditions: at 0.1 µM.
For assay [13] the target is unchanged. Conditions: at 1 µM.
Assay [14] concerns the target Insulin-like growth factor 1 receptor (Homo sapiens) (UniProt P08069). The following applies: at 0.1 µM.
Assay [15] shares this target. Conditions: at 1 µM.
Assay [16] deals with Insulin receptor (Homo sapiens) (UniProt P06213). The following applies: at 0.1 µM.
The target is the same in assay [17]. Conditions: at 1 µM.
The target of assay [18] is Insulin receptor-related protein (Homo sapiens) (UniProt P14616). Conditions: at 0.1 µM.
For assay [19] the target is unchanged. The following applies: at 1 µM.
Assay [20] deals with T4, Tyrosine-protein kinase ITK/TSK (Homo sapiens) (UniProt Q08881).
T4 sequence (whole entry): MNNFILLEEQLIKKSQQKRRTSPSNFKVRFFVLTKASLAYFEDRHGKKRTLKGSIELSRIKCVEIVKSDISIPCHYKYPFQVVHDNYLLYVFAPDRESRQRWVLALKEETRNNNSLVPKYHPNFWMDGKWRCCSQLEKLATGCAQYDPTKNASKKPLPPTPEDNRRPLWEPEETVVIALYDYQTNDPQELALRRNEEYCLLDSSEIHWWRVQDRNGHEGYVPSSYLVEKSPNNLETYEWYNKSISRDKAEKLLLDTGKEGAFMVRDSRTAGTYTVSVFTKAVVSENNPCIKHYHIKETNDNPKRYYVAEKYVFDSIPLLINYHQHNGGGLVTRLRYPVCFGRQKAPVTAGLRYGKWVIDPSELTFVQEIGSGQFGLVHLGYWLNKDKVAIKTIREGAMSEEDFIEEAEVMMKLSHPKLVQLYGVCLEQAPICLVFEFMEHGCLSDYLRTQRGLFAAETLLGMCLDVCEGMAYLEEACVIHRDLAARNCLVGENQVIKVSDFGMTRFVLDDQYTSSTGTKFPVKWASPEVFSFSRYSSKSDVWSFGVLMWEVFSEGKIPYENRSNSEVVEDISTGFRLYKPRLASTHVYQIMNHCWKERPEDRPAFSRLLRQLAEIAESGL
The following applies: at 0.1 µM.

Macrophage colony-stimulating factor 1 receptor (Homo sapiens), sequence (P07333 whole entry): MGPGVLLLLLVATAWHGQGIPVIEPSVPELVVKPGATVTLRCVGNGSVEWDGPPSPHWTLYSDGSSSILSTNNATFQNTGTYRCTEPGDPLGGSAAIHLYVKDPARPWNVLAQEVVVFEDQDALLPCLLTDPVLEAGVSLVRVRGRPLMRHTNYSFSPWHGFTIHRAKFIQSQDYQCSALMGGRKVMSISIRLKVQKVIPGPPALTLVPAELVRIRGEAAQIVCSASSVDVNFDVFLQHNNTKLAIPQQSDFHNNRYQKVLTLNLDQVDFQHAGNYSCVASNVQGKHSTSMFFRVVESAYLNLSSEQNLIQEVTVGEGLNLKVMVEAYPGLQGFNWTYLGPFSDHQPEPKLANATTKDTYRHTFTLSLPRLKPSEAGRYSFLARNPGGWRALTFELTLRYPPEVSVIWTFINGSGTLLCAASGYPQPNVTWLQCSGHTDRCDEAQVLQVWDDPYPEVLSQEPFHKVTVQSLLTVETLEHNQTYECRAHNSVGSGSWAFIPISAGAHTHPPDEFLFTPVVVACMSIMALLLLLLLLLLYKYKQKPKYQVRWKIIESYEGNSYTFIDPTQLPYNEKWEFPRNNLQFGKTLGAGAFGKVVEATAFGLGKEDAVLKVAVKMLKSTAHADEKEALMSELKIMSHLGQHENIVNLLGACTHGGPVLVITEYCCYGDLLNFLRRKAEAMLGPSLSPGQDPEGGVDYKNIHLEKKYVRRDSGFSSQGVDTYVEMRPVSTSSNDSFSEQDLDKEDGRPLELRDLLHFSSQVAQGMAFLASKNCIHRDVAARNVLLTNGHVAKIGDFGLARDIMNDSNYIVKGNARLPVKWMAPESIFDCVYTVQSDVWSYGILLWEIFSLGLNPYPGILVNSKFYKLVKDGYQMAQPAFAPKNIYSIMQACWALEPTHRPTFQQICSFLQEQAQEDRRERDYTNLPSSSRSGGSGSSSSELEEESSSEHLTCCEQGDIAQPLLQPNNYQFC
Tyrosine-protein kinase Fyn (Homo sapiens), sequence (P06241 2-537 limits assumed): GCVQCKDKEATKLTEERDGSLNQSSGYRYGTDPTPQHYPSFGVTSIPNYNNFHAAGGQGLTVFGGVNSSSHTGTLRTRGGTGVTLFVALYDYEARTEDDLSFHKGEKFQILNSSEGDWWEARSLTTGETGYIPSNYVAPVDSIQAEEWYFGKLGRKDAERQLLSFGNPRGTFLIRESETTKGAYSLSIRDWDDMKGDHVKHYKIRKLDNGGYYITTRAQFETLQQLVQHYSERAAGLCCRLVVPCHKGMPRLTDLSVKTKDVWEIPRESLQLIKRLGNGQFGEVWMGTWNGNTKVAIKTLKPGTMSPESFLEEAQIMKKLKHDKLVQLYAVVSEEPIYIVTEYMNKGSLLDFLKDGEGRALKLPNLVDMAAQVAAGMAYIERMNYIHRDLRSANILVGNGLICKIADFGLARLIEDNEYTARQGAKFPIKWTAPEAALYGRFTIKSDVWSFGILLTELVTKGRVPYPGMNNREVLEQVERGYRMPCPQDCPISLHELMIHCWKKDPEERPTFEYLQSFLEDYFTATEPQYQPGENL
Insulin receptor (Homo sapiens), sequence (P06213 28-758 limits assumed): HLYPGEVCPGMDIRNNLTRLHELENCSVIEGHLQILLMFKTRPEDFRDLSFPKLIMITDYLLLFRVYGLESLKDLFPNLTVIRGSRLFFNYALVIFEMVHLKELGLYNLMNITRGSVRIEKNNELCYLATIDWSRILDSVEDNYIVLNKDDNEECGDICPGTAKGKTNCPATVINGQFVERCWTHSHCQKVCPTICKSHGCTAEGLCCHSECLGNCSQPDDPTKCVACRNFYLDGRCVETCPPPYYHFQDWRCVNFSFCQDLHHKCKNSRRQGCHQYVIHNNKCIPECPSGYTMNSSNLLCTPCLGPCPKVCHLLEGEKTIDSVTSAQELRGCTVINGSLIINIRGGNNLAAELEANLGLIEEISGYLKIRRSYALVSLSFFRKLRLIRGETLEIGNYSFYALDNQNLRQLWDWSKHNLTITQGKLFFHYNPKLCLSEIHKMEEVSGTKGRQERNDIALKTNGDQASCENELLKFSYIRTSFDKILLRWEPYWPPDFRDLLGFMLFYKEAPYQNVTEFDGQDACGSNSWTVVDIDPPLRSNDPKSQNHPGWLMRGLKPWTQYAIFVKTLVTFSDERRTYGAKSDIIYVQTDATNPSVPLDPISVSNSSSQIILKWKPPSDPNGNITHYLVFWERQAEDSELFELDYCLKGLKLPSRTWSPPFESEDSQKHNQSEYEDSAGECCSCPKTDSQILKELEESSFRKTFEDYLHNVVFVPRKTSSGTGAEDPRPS
Insulin receptor (Homo sapiens), sequence (P06213 763-1382 limits assumed): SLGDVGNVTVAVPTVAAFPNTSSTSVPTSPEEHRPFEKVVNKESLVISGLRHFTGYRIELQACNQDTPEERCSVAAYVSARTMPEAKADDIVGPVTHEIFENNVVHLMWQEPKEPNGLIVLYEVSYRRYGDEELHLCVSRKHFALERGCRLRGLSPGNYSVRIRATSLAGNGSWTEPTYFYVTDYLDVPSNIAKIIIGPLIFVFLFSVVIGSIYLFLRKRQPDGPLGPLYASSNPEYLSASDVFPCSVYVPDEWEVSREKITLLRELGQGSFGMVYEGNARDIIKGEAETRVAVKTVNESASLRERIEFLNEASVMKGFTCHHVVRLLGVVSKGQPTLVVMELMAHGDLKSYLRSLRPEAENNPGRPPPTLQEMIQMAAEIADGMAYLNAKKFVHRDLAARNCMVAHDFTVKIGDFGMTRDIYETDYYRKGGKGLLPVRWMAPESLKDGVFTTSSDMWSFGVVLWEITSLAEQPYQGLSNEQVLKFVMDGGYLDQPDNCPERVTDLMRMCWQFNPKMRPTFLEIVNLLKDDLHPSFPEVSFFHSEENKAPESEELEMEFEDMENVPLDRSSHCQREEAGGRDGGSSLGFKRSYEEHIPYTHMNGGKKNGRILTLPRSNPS
Insulin receptor-related protein (Homo sapiens), sequence (P14616 27-742 limits assumed): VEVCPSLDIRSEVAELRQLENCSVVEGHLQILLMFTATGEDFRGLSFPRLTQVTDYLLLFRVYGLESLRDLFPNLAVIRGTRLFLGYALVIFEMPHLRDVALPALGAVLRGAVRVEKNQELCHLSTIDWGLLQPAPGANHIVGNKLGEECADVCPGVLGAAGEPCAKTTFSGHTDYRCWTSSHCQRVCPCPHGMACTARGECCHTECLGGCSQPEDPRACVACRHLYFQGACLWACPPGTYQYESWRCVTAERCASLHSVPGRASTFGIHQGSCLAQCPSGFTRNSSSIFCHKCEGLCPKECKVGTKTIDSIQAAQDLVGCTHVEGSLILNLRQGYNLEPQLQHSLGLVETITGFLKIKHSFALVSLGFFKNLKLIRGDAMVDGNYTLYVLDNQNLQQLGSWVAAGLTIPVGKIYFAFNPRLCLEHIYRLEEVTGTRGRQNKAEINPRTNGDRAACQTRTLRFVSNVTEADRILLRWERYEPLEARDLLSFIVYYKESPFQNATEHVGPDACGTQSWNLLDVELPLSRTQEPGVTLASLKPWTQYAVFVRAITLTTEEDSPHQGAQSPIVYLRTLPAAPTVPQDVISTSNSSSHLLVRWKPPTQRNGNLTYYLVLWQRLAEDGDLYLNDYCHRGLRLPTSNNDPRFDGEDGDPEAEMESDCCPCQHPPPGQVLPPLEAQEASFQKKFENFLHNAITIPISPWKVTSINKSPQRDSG
Insulin receptor-related protein (Homo sapiens), sequence (P14616 747-1297 limits assumed): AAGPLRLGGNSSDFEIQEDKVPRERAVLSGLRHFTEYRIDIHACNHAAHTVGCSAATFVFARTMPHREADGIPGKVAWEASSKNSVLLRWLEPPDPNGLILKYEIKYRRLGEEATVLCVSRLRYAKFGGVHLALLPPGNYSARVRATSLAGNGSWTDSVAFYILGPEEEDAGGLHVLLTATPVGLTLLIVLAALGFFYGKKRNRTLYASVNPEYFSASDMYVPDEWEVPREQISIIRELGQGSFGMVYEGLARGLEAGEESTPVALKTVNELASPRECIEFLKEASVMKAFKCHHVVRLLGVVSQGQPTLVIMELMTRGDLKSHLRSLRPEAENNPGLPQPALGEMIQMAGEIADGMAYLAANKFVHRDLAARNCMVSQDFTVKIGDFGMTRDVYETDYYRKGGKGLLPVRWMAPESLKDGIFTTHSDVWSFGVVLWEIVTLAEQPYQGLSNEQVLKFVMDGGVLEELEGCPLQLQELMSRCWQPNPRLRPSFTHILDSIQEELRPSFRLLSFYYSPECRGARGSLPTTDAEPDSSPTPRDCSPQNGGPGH
Tyrosine-protein kinase HCK (Homo sapiens), sequence (P08631 2-526 limits assumed): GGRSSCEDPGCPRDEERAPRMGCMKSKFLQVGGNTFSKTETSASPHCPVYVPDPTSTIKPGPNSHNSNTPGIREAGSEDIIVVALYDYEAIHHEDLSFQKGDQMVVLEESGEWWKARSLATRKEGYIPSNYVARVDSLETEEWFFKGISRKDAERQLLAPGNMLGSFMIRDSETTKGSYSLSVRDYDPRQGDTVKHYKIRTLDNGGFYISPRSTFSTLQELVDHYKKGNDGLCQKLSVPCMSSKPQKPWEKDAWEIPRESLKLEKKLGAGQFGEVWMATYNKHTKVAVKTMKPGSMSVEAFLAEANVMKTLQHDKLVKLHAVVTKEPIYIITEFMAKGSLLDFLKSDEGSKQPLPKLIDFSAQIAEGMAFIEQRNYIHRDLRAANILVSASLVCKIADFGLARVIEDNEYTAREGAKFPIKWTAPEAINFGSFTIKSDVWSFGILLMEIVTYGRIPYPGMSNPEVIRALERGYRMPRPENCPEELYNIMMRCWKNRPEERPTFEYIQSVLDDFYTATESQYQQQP

Regarding `Cc1ccc(NC(=O)CC2CC2)cc1-c1ccc(C(=O)NCC2CC2)cc1`, the inhibition in assay [1] was found to be 7.42%; in [2], 3.49%; in assay [3], 1.97%; in assay [4], 5.15%; in [5], 0.64%; in assay [6], 0.87%. Further, the inhibition in [7] was -0.77%; in assay [8] it was 2.08%; in assay [9] it was -0.55%; in assay [10], 1.7%; in [11], 5.9%; in assay [12], 9%. The inhibition in [13] stood at 10.3%; in [14], 1.36%; in assay [15], 2.09%; in assay [16], 2.71%; in [17] it was 5.25%; in assay [18], 2.99%. In addition, the inhibition worked out at 3.28% in assay [19] and 1.08% in assay [20].

Turning to `CC(C)c1ccc2c(c1)NC(=O)/C2=N/Nc1ccc(S(N)(=O)=O)cc1`, the inhibition in [1] came to 4.79%; in assay [2] it was 2.6%; in assay [3] it was 1.38%; in assay [4], 2.93%; in assay [5], 3.33%; in assay [6], 1.38%. Moreover, the inhibition worked out at 5.37% in [7]; 5.18% in [8]; 34.6% in assay [9]; 2.02% in [10]; 7.54% in assay [11]; 0.57% in assay [12]. In addition, the inhibition in assay [13] was 11%; in assay [14], -0.14%; in assay [15], 1.33%; in [16] it was 4%; in assay [17], 1.87%; in assay [18] it was -1.32%. In addition, the inhibition in assay [19] was -1.93%; in assay [20] it was 0.01%.

For `NS(=O)(=O)c1ccc(-c2cc3ccncc3cc2OCc2ccccc2)cc1`, the inhibition in assay [1] was 7.84%; in assay [2], 2.8%; in [3], 1.7%; in assay [4], 9.2%; in assay [5], 1.86%; in assay [6] it was -1.68%. Further, the inhibition in assay [7] was 1.58%; in assay [8] it was -0.56%; in assay [9] it was 1.76%; in [10], 1.04%; in assay [11], 3.52%; in assay [12], 4.9%. The inhibition in assay [13] was 6.46%; in [14], 1.47%; in assay [15], 2.17%; in assay [16] it was 4.34%; in [17] it was 5.38%; in [18] it was 2.36%. The inhibition came out at 2.61% in assay [19] and 0.77% in [20].

(Values after ChEMBL document CHEMBL1961873, “Compounds: GSK PKIS; Assays: Nanosyn kinase panel” (2012).)
